In ChEMBL document CHEMBL2218924, “A broad activity screen in support of a chemogenomic map for kinase signalling research and drug discovery” (Biochem J, 2013):

Tests used:
[1] = molecular target: Tyrosine-protein kinase SYK (Homo sapiens) (UniProt P43405); settings: at 10 µM
[2] = molecular target: T1, Mitogen-activated protein kinase kinase kinase 7 (Homo sapiens) (UniProt O43318); settings: at 1 µM
T1 sequence (whole entry): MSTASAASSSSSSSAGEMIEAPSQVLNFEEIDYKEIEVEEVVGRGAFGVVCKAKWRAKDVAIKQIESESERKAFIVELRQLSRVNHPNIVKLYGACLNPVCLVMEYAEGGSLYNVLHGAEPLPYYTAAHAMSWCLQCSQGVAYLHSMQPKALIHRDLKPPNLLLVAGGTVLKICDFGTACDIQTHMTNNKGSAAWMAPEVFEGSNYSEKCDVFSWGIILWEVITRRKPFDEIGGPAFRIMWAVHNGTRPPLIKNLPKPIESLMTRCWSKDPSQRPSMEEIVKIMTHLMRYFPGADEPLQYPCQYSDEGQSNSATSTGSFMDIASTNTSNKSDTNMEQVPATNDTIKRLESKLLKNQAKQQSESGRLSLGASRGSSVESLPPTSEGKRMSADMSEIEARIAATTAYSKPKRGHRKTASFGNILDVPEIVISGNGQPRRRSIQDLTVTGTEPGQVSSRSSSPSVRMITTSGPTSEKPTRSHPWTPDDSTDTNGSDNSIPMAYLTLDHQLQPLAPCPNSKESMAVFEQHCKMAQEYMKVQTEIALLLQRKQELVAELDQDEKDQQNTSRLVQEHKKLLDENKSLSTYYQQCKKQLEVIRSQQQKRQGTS

[3] = molecular target: T1, Mitogen-activated protein kinase kinase kinase 7 (Homo sapiens); settings: at 10 µM
[4] = molecular target: T2, Serine/threonine-protein kinase TAO1 (Homo sapiens) (UniProt Q7L7X3); settings: at 1 µM
T2 sequence (whole entry): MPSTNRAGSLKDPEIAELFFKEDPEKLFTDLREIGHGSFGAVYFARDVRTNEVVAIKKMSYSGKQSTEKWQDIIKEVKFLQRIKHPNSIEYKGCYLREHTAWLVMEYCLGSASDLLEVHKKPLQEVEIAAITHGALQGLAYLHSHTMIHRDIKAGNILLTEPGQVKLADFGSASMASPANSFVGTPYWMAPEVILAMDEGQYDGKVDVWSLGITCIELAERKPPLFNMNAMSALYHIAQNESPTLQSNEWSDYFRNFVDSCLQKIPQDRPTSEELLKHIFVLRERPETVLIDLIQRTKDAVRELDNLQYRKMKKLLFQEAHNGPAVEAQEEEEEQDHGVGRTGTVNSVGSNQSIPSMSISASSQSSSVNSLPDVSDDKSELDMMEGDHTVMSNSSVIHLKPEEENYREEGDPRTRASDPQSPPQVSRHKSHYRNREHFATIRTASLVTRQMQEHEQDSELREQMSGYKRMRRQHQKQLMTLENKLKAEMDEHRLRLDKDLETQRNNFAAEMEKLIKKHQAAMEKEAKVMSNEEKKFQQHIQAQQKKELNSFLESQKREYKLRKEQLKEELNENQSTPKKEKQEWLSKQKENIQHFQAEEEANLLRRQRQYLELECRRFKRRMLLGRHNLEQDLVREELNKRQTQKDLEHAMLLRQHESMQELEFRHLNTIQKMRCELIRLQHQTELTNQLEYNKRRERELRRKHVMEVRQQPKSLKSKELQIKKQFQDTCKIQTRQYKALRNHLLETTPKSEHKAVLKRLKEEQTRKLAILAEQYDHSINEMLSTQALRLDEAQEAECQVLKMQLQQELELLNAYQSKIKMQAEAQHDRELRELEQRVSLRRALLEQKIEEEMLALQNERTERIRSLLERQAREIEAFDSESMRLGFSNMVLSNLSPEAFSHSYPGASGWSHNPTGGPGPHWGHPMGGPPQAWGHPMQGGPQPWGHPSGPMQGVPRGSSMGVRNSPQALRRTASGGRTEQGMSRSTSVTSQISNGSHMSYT

[5] = molecular target: T2, Serine/threonine-protein kinase TAO1 (Homo sapiens); settings: at 10 µM
[6] = molecular target: T3, Serine/threonine-protein kinase TAO2 (Homo sapiens) (UniProt Q9UL54); settings: at 1 µM
T3 sequence (whole entry): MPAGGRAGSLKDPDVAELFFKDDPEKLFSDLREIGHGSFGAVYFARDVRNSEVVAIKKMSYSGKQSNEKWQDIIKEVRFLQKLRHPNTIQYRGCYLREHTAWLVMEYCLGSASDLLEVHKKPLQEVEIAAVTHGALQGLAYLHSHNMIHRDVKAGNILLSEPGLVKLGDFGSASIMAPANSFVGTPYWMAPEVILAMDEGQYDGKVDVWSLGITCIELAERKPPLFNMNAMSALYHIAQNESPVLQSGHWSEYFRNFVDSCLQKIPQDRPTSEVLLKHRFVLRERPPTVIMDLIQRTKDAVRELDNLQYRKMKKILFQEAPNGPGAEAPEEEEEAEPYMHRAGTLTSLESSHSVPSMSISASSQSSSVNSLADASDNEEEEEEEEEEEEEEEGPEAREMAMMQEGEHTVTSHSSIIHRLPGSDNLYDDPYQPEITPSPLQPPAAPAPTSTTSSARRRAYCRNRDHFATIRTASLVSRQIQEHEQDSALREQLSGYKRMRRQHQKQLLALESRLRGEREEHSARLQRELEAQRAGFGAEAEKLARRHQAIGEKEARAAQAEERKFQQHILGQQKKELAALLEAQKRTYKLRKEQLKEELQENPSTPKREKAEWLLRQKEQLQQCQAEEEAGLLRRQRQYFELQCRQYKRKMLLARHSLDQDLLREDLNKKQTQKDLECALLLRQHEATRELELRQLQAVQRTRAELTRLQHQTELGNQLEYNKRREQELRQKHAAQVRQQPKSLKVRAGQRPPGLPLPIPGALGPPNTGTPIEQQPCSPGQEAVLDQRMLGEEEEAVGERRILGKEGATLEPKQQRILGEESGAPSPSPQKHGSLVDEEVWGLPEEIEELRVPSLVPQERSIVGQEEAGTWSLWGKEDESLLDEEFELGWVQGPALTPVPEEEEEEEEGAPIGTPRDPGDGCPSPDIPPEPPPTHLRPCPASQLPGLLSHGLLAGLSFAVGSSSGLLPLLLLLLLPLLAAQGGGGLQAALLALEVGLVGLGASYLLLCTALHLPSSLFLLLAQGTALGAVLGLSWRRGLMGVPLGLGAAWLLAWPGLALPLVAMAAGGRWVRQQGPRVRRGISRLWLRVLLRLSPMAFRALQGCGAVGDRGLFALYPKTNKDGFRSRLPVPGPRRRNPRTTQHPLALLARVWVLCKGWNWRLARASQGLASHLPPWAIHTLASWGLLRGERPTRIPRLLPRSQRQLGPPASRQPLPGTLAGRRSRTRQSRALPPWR

[7] = molecular target: T3, Serine/threonine-protein kinase TAO2 (Homo sapiens); settings: at 10 µM
[8] = molecular target: T4, Serine/threonine-protein kinase TAO3 (Homo sapiens) (UniProt Q9H2K8); settings: at 1 µM
T4 sequence (whole entry): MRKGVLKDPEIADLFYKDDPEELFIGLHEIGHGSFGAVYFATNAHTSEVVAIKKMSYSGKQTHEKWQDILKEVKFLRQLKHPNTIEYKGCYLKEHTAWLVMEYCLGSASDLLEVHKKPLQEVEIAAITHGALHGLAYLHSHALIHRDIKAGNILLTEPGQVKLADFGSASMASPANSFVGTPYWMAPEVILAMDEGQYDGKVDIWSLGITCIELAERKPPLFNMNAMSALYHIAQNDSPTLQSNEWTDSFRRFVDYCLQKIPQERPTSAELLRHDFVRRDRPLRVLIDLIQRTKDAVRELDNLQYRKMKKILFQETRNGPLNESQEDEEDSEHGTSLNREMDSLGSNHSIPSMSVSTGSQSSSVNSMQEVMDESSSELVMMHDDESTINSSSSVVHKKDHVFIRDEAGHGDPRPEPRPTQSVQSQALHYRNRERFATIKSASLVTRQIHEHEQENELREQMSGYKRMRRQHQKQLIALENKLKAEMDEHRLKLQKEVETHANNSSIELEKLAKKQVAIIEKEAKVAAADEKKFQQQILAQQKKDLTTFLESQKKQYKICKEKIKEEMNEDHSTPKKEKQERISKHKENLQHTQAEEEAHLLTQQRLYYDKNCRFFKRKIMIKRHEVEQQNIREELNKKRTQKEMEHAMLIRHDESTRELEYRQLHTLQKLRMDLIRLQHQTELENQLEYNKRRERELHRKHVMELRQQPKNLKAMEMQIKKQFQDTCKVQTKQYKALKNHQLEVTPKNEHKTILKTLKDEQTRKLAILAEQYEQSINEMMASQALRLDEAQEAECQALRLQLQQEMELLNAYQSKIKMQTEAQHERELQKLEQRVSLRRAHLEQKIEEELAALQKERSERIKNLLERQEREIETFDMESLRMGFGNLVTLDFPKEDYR

[9] = molecular target: T4, Serine/threonine-protein kinase TAO3 (Homo sapiens); settings: at 10 µM
[10] = molecular target: T5, Serine/threonine-protein kinase TBK1 (Homo sapiens) (UniProt Q9UHD2); settings: at 1 µM
T5 sequence (whole entry): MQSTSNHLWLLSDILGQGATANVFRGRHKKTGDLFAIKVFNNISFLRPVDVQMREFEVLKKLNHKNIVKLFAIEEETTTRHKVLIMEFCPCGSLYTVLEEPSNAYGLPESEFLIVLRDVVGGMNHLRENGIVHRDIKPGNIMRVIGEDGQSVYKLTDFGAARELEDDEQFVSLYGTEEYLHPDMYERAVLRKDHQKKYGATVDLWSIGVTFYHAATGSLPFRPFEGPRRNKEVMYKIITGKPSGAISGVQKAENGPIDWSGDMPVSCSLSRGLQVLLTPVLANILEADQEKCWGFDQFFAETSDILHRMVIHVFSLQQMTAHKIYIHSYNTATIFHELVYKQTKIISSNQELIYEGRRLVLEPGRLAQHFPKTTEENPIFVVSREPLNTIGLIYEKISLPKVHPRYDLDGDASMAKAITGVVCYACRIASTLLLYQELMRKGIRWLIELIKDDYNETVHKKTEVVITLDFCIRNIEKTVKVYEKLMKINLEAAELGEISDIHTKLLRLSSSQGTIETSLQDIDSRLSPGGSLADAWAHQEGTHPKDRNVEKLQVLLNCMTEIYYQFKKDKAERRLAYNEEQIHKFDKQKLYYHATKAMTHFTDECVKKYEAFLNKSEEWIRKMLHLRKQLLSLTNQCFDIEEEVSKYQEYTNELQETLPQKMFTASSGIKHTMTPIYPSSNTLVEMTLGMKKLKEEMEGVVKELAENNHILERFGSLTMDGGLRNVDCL

| SMILES | residual activity [1] | residual activity [2] | residual activity [3] | residual activity [4] | residual activity [5] | residual activity [6] | residual activity [7] | residual activity [8] | residual activity [9] | residual activity [10] |
| --- | --- | --- | --- | --- | --- | --- | --- | --- | --- | --- |
| O=c1cc(-c2cccc3c2Sc2ccccc2S3)oc(N2CCOCC2)c1 | 90% | 101% | 89% | 107% | 80% | 93% | 90% | 94% | 82% | 99% |
| CC(C)n1cnc2c(NCc3ccccc3)nc(NCCCO)nc21 | 105% | 96% | 92% | 87% | 81% | 100% | 101% | 97% | 88% | 79% |
| CC(C)n1cnc2/c(=N/c3cccc(Cl)c3)nc(NCCO)[nH]c21 | 56% | 77% | 24% | 87% | 59% | 70% | 63% | 93% | 54% | 57% |
| O=C1Nc2ccccc2/C1=C1/Nc2ccccc2/C1=N\OCCC(O)CO (stereo not drawn) | 42% | 36% | 38% | – | 45% | – | 70% | – | 71% | 9% |
| Cn1cnc2cc3c(Nc4cccc(Br)c4)ncnc3cc21 | 86% | 98% | 106% | – | 73% | 98% | 98% | 94% | 93% | 83% |
| O=C1NC(=O)c2cc(Nc3ccc(F)cc3)c(Nc3ccc(F)cc3)cc21 | 78% | 83% | – | 83% | 39% | 63% | 21% | 79% | 37% | 69% |
| Oc1c2ccccc2c2c3c(cccc13)N=N2 | – | 41% | 19% | 69% | 25% | 101% | 69% | 69% | 27% | 35% |
| Cc1cc(Nc2nc(-c3ccccc3)nc3ccccc23)n[nH]1 | 3% | 67% | 40% | – | 51% | – | 45% | – | 67% | 19% |
| c1ccc(-c2n[nH]cc2-c2ccnc3ccccc23)nc1 | – | 91% | 71% | 107% | 95% | 103% | 86% | 91% | 84% | 71% |
| O=C1c2ccccc2-[n+]2ccc3c([nH]c4ccccc43)c21 | 90% | 93% | 82% | 96% | 86% | – | 90% | 89% | 90% | 58% |
| CO[C@H]1[C@@H](OC)C[C@H](C)[C@@H](OC)C2=CC(=O)C=C(NC(=O)/C(C)=C/C=C/[C@H](OC)[C@@H](OC(N)=O)/C(C)=C/[C@@H]1C)C2=O | 87% | 96% | 94% | 98% | 89% | 99% | 93% | 107% | 95% | 77% |
| COc1cc2ncnc(Nc3ccc(Oc4ccccc4)cc3)c2cc1OC | 111% | 96% | 95% | 106% | 92% | 110% | 106% | 103% | 91% | 72% |
| Cc1cncc2cccc(S(=O)(=O)N3CCCN(C(=O)CN)C[C@H]3C)c12 | 85% | 88% | 83% | 81% | 28% | – | – | 93% | 65% | 68% |
| Cc1ccc(S(=O)(=O)/C=C/C#N)cc1 | 109% | 96% | 88% | 94% | 87% | 88% | 109% | 92% | 98% | 87% |
| N#CC(C#N)=C(N)/C(C#N)=C/c1ccc(O)cc1 | 74% | – | 89% | – | 81% | – | 87% | 99% | 85% | 82% |
| COc1cc2ncnc(Nc3ccc(NC(=O)c4ccccc4)cc3)c2cc1OC | 88% | 107% | 96% | – | 94% | 98% | 83% | 102% | 84% | 96% |
| NC(=O)c1ccc2[nH]c(-c3ccc(Oc4ccc(Cl)cc4)cc3)nc2c1 | 96% | 92% | 81% | 89% | 72% | 88% | 99% | 98% | 79% | 67% |
| O=C1NC(=O)/C(=C\c2ccc3nccnc3c2)S1 | 92% | 94% | 93% | 71% | 14% | 99% | 44% | 72% | 16% | 56% |
